The values that follow come from article PMC7862700, “An all-to-all approach to the identification of sequence-specific readers for epigenetic DNA modifications on cytosine”.

What all share (assay): DAPPL (digital affinity profiling via proximity ligation, sequencing); 10 mM Tris-HCl pH 7.5, 50 mM NaCl, 1 mM DTT, 4% glycerol, room temperature, 30 min; GST-TFs on glutathione beads, 16-mer random dsDNA library, 0.1% formaldehyde crosslink after washing; high values mean tight binding
Conditions in all cases: protein: recombinant; tags: N-terminal GST; dsDNA, one strand shown

One assay has as its target T1, FLI1 (Homo sapiens, UniProt Q01543 1-452).
T1 sequence: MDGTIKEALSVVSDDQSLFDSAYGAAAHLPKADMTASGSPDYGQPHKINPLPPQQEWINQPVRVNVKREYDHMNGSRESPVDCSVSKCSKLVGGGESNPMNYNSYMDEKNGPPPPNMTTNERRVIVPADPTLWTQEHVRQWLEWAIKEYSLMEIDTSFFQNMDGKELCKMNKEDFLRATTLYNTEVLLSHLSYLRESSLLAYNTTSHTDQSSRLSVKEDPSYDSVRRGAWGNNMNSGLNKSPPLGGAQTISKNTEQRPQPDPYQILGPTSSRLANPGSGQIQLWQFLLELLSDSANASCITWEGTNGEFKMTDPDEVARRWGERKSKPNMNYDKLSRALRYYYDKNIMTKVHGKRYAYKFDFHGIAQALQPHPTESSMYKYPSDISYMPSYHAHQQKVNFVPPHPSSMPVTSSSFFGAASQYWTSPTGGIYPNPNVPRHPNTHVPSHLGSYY
In short, it runs like this:
(§1)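 Human transcription factors were made in yeast as GST fusions, captured on glutathione beads and barcoded with DNA. With a tag-only sample included, the pool was incubated with 200 nmole of a random double-stranded 16-mer DNA library in Tris/NaCl/DTT/glycerol buffer at room temperature for 30 min, then crosslinked with 0.1% formaldehyde after washing, ligated by proximity, amplified and sequenced. For binding signal, each hexamer's read frequency for a factor is divided by its frequency for the tag-only sample.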

For another assay, the target named is T2, ELK1 (Homo sapiens, UniProt P19419 1-428).
T2 sequence: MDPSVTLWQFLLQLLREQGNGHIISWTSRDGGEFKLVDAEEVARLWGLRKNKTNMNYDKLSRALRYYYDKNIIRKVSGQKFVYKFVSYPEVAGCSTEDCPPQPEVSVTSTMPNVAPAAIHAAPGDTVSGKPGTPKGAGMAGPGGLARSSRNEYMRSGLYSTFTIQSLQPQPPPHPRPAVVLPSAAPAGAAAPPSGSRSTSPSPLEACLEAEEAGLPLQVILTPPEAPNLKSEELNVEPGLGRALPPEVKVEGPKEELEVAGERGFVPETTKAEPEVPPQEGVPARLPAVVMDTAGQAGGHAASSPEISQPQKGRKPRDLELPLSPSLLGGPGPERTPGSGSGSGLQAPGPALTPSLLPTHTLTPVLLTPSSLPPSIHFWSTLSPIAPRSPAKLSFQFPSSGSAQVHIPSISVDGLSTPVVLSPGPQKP
In outline: as §1

Another assay has as its target T3, GABPA (Homo sapiens, UniProt Q06546 1-454).
T3 sequence: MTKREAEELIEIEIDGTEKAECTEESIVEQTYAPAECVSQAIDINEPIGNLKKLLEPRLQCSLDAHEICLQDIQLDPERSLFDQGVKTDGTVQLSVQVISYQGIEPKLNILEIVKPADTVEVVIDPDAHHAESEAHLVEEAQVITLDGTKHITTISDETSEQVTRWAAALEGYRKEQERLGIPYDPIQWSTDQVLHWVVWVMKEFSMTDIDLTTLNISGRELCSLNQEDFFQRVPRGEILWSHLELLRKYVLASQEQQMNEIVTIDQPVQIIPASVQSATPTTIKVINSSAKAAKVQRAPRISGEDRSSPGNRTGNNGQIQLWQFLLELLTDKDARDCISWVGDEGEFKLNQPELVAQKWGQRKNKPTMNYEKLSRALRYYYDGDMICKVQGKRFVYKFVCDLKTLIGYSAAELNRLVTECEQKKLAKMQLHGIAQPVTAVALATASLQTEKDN
In short, it runs like this: as §1

The next assay concerns the target T4, ERG (Homo sapiens, UniProt P11308 1-479).
T4 sequence: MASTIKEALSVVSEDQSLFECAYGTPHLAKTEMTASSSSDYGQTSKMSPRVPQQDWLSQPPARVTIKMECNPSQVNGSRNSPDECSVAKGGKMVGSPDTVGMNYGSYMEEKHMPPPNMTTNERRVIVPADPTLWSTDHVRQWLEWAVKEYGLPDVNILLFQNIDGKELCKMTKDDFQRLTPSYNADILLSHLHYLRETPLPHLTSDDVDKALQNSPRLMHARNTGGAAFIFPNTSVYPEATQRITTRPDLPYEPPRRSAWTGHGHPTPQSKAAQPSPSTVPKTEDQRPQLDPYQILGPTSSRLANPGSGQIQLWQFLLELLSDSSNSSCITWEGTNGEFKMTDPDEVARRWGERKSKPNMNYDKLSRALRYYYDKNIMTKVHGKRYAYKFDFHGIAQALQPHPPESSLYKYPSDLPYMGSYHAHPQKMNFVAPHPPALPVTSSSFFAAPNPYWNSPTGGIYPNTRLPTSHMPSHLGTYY
In outline:
as §1

In a further assay the target is ELF1 (Homo sapiens, UniProt P32519 1-619). In short, it runs like this:
as §1

The next assay deals with T5, EHF (Homo sapiens, UniProt Q9NZC4 1-300).
T5 sequence: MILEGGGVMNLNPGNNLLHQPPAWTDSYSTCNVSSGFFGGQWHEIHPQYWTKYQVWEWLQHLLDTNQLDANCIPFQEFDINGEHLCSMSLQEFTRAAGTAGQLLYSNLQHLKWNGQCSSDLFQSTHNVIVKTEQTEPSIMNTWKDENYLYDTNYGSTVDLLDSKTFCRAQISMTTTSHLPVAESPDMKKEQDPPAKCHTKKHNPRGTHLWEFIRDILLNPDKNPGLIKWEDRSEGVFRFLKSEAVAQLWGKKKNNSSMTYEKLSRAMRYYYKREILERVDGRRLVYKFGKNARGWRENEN
In outline:
as §1

The next assay addresses SPI1 (Homo sapiens, UniProt P17947 1-270). In short, it runs like this:
as §1

For a further assay, the target named is SPIB (Homo sapiens, UniProt Q01892 1-262). In outline:
as §1

Another assay has as its target T6, ELK3 (Homo sapiens, UniProt P41970 1-407).
T6 sequence: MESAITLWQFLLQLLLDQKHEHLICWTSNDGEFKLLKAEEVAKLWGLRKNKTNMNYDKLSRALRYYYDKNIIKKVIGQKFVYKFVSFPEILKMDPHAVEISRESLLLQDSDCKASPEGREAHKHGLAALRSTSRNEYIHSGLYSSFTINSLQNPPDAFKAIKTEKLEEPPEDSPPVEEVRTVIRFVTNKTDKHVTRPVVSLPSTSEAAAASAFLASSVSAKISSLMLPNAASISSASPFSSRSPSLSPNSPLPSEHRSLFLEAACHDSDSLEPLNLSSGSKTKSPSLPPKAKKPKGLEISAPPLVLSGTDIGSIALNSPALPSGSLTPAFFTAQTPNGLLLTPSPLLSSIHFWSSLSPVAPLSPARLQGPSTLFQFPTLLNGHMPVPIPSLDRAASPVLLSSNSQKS
In short, it runs like this: as §1

ELF1, sequence (P32519 whole entry): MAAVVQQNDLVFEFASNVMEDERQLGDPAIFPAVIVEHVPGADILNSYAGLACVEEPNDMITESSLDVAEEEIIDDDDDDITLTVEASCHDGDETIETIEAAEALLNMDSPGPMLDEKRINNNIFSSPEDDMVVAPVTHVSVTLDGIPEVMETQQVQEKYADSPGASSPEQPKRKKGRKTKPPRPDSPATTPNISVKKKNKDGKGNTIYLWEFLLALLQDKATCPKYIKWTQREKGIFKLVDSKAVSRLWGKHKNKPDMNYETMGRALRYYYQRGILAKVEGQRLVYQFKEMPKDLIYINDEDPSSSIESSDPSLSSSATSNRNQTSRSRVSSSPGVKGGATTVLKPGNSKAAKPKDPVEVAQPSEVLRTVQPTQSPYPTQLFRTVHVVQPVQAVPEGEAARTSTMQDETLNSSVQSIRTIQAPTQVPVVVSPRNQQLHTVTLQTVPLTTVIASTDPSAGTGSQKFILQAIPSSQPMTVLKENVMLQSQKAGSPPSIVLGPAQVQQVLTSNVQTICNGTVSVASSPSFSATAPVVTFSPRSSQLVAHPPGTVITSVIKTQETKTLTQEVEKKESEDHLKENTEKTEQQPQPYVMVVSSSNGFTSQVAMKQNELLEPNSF
SPIB, sequence (Q01892 whole entry): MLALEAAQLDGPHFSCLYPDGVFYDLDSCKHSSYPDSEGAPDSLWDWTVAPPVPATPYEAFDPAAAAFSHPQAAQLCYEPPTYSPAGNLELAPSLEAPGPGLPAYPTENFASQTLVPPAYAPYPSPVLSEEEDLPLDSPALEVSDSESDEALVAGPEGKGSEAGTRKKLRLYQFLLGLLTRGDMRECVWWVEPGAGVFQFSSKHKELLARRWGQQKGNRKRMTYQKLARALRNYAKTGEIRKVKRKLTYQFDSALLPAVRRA

Regarding TAGTGT, the binding signal with FLI1 was 1.17 fold enrichment (6-mer frequency, TF over GST control); with ELK1 it was 1.16 fold enrichment (6-mer frequency, TF over GST control); with GABPA, 1.14 fold enrichment (6-mer frequency, TF over GST control); with ERG it was 1.02 fold enrichment (6-mer frequency, TF over GST control); with ELF1, 1.14 fold enrichment (6-mer frequency, TF over GST control); with EHF, 1.11 fold enrichment (6-mer frequency, TF over GST control). Also, the binding signal was 1.12 fold enrichment (6-mer frequency, TF over GST control) with SPI1; 1.14 fold enrichment (6-mer frequency, TF over GST control) with SPIB; 1.08 fold enrichment (6-mer frequency, TF over GST control) in the assay with ELK3.

In the case of AAAGAA, the binding signal was 1.18 fold enrichment (6-mer frequency, TF over GST control) with FLI1; 1.24 fold enrichment (6-mer frequency, TF over GST control) in the assay with ELK1; 1.23 fold enrichment (6-mer frequency, TF over GST control) in the assay with GABPA; 1.27 fold enrichment (6-mer frequency, TF over GST control) with ERG; 1.28 fold enrichment (6-mer frequency, TF over GST control) in the assay with ELF1; 1.32 fold enrichment (6-mer frequency, TF over GST control) in the assay with EHF. Further, the binding signal was 1.32 fold enrichment (6-mer frequency, TF over GST control) with SPI1; 1.24 fold enrichment (6-mer frequency, TF over GST control) with SPIB; 1.3 fold enrichment (6-mer frequency, TF over GST control) with ELK3.

Turning to AGTTTC, the binding signal is 1.23 fold enrichment (6-mer frequency, TF over GST control) with FLI1; 1.28 fold enrichment (6-mer frequency, TF over GST control) with ELK1; 1.29 fold enrichment (6-mer frequency, TF over GST control) with GABPA; 1.3 fold enrichment (6-mer frequency, TF over GST control) in the assay with ERG; 1.27 fold enrichment (6-mer frequency, TF over GST control) with ELF1; 1.34 fold enrichment (6-mer frequency, TF over GST control) with EHF. Moreover, the binding signal with SPI1 is 1.22 fold enrichment (6-mer frequency, TF over GST control); with SPIB it was 1.24 fold enrichment (6-mer frequency, TF over GST control); with ELK3, 1.46 fold enrichment (6-mer frequency, TF over GST control).

AGATGC: the binding signal is 1.13 fold enrichment (6-mer frequency, TF over GST control) in the assay with FLI1; 1.14 fold enrichment (6-mer frequency, TF over GST control) with ELK1; 1.05 fold enrichment (6-mer frequency, TF over GST control) with GABPA; 1.11 fold enrichment (6-mer frequency, TF over GST control) with ERG; 1.04 fold enrichment (6-mer frequency, TF over GST control) with ELF1; 1.08 fold enrichment (6-mer frequency, TF over GST control) in the assay with EHF. The binding signal is 1.08 fold enrichment (6-mer frequency, TF over GST control) with SPI1; 1.09 fold enrichment (6-mer frequency, TF over GST control) in the assay with SPIB; 1.01 fold enrichment (6-mer frequency, TF over GST control) with ELK3.

For AGTACT, the binding signal with FLI1 is 1.22 fold enrichment (6-mer frequency, TF over GST control); in the assay with ELK1, 1.41 fold enrichment (6-mer frequency, TF over GST control); with GABPA it was 1.19 fold enrichment (6-mer frequency, TF over GST control); with ERG, 1.25 fold enrichment (6-mer frequency, TF over GST control); with ELF1, 1.22 fold enrichment (6-mer frequency, TF over GST control); in the assay with EHF it was 1.27 fold enrichment (6-mer frequency, TF over GST control). In addition, the binding signal with SPI1 is 1.25 fold enrichment (6-mer frequency, TF over GST control); in the assay with SPIB, 1.13 fold enrichment (6-mer frequency, TF over GST control); with ELK3, 1.44 fold enrichment (6-mer frequency, TF over GST control).

As for TTGAAC, the binding signal with FLI1 was 1.13 fold enrichment (6-mer frequency, TF over GST control); in the assay with ELK1, 1.1 fold enrichment (6-mer frequency, TF over GST control); in the assay with GABPA, 1.08 fold enrichment (6-mer frequency, TF over GST control); in the assay with ERG, 1.01 fold enrichment (6-mer frequency, TF over GST control); with ELF1, 1.15 fold enrichment (6-mer frequency, TF over GST control); in the assay with EHF, 1.11 fold enrichment (6-mer frequency, TF over GST control). For the same sequence, the binding signal in the assay with SPI1 is 1.04 fold enrichment (6-mer frequency, TF over GST control); with SPIB, 1.12 fold enrichment (6-mer frequency, TF over GST control); with ELK3, 1.12 fold enrichment (6-mer frequency, TF over GST control).

With ACGAAC, the binding signal in the assay with FLI1 is 1.11 fold enrichment (6-mer frequency, TF over GST control); with ELK1, 1.15 fold enrichment (6-mer frequency, TF over GST control); in the assay with GABPA, 1.19 fold enrichment (6-mer frequency, TF over GST control); with ERG it was 1.15 fold enrichment (6-mer frequency, TF over GST control); with ELF1, 1.24 fold enrichment (6-mer frequency, TF over GST control); in the assay with EHF, 1.12 fold enrichment (6-mer frequency, TF over GST control). For the same sequence, the binding signal in the assay with SPI1 is 1.1 fold enrichment (6-mer frequency, TF over GST control); with SPIB, 1.22 fold enrichment (6-mer frequency, TF over GST control); with ELK3, 1.13 fold enrichment (6-mer frequency, TF over GST control).
